# Experimental data reported in paper PMC11006913.
# Where a chain is given by its changes, count along the chain named.
# Legend:
# Assay in all cases: PBM; 200 nM protein, PBS
# Details in all cases: dsDNA, one strand shown
# [1] = target: T1, SIX6 (Homo sapiens, UniProt O95475 114-200, L167I)
# T1 sequence: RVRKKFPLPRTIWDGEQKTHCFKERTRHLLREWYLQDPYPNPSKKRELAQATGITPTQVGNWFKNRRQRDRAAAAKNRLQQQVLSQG
# [2] = target: T2, SIX6 (Homo sapiens, UniProt O95475 114-200, L143V)
# T2 sequence: T1 sequence with L30V, I54L
# [3] = target: T3, SIX6 (Homo sapiens, UniProt O95475 114-200, H141N)
# T3 sequence: T1 sequence with H28N, I54L
# [4] = target: T4, SIX6 (Homo sapiens, UniProt O95475 114-200, T165P)
# T4 sequence: T1 sequence with T52P, I54L
# [5] = target: T5, SIX6 (Homo sapiens, UniProt O95475 114-200, L167M)
# T5 sequence: T1 sequence with I54M
# [6] = target: T6, SIX6 (Homo sapiens, UniProt O95475 114-200, L143M)
# T6 sequence: T1 sequence with L30M, I54L
# [7] = target: T7, SIX6 (Homo sapiens, UniProt O95475 114-200, L143I)
# T7 sequence: T1 sequence with L30I, I54L
# [8] = target: T8, SIX6 (Homo sapiens, UniProt O95475 114-200, T165G)
# T8 sequence: T1 sequence with T52G, I54L
# [9] = target: T9, SIX6 (Homo sapiens, UniProt O95475 114-200, T139Q)
# T9 sequence: T1 sequence with T26Q, I54L
# [10] = target: T10, SIX6 (Homo sapiens, UniProt O95475 114-200, T165A)
# T10 sequence: T1 sequence with T52A, I54L
# [11] = target: T11, SIX6 (Homo sapiens, UniProt O95475 114-200, L167V)
# T11 sequence: T1 sequence with I54V
# [12] = target: T12, SIX6 (Homo sapiens, UniProt O95475 114-200)
# T12 sequence: T1 sequence with I54L
# [13] = target: T13, SIX6 (Homo sapiens, UniProt O95475 114-200, T165I)
# T13 sequence: T1 sequence with T52I, I54L
# [14] = target: NKX3-2 (Homo sapiens, UniProt P78367 192-278, P234S)
# [15] = target: NKX3-2 (Homo sapiens, UniProt P78367 192-278)
# Chain of NKX3-2 (Homo sapiens, UniProt P78367 192-278) (P78367 192-278): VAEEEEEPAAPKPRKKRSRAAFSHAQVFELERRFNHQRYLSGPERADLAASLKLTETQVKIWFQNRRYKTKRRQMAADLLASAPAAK
# Chain of NKX3-2 (Homo sapiens, UniProt P78367 192-278, P234S) (P78367 192-278 P234S): as the sequence (P78367 192-278) above, with P43S counted along it
Sequence,binding signal [1],binding signal [2],binding signal [3],binding signal [4],binding signal [5],binding signal [6],binding signal [7],binding signal [8],binding signal [9],binding signal [10],binding signal [11],binding signal [12],binding signal [13],binding signal [14],binding signal [15]
GCAGCCGC,"8.93 upbm affinity estimate (log intensity, higher = more binding, comparable within an allelic series)","8.9 upbm affinity estimate (log intensity, higher = more binding, comparable within an allelic series)","8.98 upbm affinity estimate (log intensity, higher = more binding, comparable within an allelic series)","8.93 upbm affinity estimate (log intensity, higher = more binding, comparable within an allelic series)","9.02 upbm affinity estimate (log intensity, higher = more binding, comparable within an allelic series)","8.94 upbm affinity estimate (log intensity, higher = more binding, comparable within an allelic series)","8.95 upbm affinity estimate (log intensity, higher = more binding, comparable within an allelic series)","8.95 upbm affinity estimate (log intensity, higher = more binding, comparable within an allelic series)","9.01 upbm affinity estimate (log intensity, higher = more binding, comparable within an allelic series)","9.01 upbm affinity estimate (log intensity, higher = more binding, comparable within an allelic series)","8.97 upbm affinity estimate (log intensity, higher = more binding, comparable within an allelic series)","8.98 upbm affinity estimate (log intensity, higher = more binding, comparable within an allelic series)","9.03 upbm affinity estimate (log intensity, higher = more binding, comparable within an allelic series)",–,–
CTGGCGCC,"8.88 upbm affinity estimate (log intensity, higher = more binding, comparable within an allelic series)","8.96 upbm affinity estimate (log intensity, higher = more binding, comparable within an allelic series)","8.82 upbm affinity estimate (log intensity, higher = more binding, comparable within an allelic series)","9.1 upbm affinity estimate (log intensity, higher = more binding, comparable within an allelic series)","8.85 upbm affinity estimate (log intensity, higher = more binding, comparable within an allelic series)","8.93 upbm affinity estimate (log intensity, higher = more binding, comparable within an allelic series)","8.9 upbm affinity estimate (log intensity, higher = more binding, comparable within an allelic series)","8.9 upbm affinity estimate (log intensity, higher = more binding, comparable within an allelic series)","8.85 upbm affinity estimate (log intensity, higher = more binding, comparable within an allelic series)","8.87 upbm affinity estimate (log intensity, higher = more binding, comparable within an allelic series)","8.8 upbm affinity estimate (log intensity, higher = more binding, comparable within an allelic series)","8.82 upbm affinity estimate (log intensity, higher = more binding, comparable within an allelic series)","8.87 upbm affinity estimate (log intensity, higher = more binding, comparable within an allelic series)","10.6 upbm affinity estimate (log intensity, higher = more binding, comparable within an allelic series)","10.5 upbm affinity estimate (log intensity, higher = more binding, comparable within an allelic series)"
TATAACCA,"10.1 upbm affinity estimate (log intensity, higher = more binding, comparable within an allelic series)",–,"10.1 upbm affinity estimate (log intensity, higher = more binding, comparable within an allelic series)",–,"10.2 upbm affinity estimate (log intensity, higher = more binding, comparable within an allelic series)",–,–,"10.2 upbm affinity estimate (log intensity, higher = more binding, comparable within an allelic series)",–,–,–,"10.1 upbm affinity estimate (log intensity, higher = more binding, comparable within an allelic series)",–,–,–
AAGTATCT,"10.5 upbm affinity estimate (log intensity, higher = more binding, comparable within an allelic series)",–,"10.4 upbm affinity estimate (log intensity, higher = more binding, comparable within an allelic series)",–,"10.2 upbm affinity estimate (log intensity, higher = more binding, comparable within an allelic series)","10.4 upbm affinity estimate (log intensity, higher = more binding, comparable within an allelic series)","9.98 upbm affinity estimate (log intensity, higher = more binding, comparable within an allelic series)","10.4 upbm affinity estimate (log intensity, higher = more binding, comparable within an allelic series)","10.6 upbm affinity estimate (log intensity, higher = more binding, comparable within an allelic series)","10.4 upbm affinity estimate (log intensity, higher = more binding, comparable within an allelic series)","10.3 upbm affinity estimate (log intensity, higher = more binding, comparable within an allelic series)","10.3 upbm affinity estimate (log intensity, higher = more binding, comparable within an allelic series)","10.3 upbm affinity estimate (log intensity, higher = more binding, comparable within an allelic series)",–,–
GGTGTCAC,"10.3 upbm affinity estimate (log intensity, higher = more binding, comparable within an allelic series)",–,–,–,"9.69 upbm affinity estimate (log intensity, higher = more binding, comparable within an allelic series)",–,–,"11.1 upbm affinity estimate (log intensity, higher = more binding, comparable within an allelic series)",–,"11.1 upbm affinity estimate (log intensity, higher = more binding, comparable within an allelic series)",–,–,–,–,–
CTTGATAC,"11.2 upbm affinity estimate (log intensity, higher = more binding, comparable within an allelic series)",–,"11.1 upbm affinity estimate (log intensity, higher = more binding, comparable within an allelic series)",–,–,–,–,"11.2 upbm affinity estimate (log intensity, higher = more binding, comparable within an allelic series)",–,"11.1 upbm affinity estimate (log intensity, higher = more binding, comparable within an allelic series)","10.9 upbm affinity estimate (log intensity, higher = more binding, comparable within an allelic series)",–,–,–,–
GGATAGTA,"10.4 upbm affinity estimate (log intensity, higher = more binding, comparable within an allelic series)",–,"10.3 upbm affinity estimate (log intensity, higher = more binding, comparable within an allelic series)","9.87 upbm affinity estimate (log intensity, higher = more binding, comparable within an allelic series)","10.3 upbm affinity estimate (log intensity, higher = more binding, comparable within an allelic series)",–,"10.2 upbm affinity estimate (log intensity, higher = more binding, comparable within an allelic series)","10.4 upbm affinity estimate (log intensity, higher = more binding, comparable within an allelic series)","10.6 upbm affinity estimate (log intensity, higher = more binding, comparable within an allelic series)",–,"10.3 upbm affinity estimate (log intensity, higher = more binding, comparable within an allelic series)","10.4 upbm affinity estimate (log intensity, higher = more binding, comparable within an allelic series)","10.3 upbm affinity estimate (log intensity, higher = more binding, comparable within an allelic series)",–,–
ACTATACG,"10 upbm affinity estimate (log intensity, higher = more binding, comparable within an allelic series)",–,"10 upbm affinity estimate (log intensity, higher = more binding, comparable within an allelic series)",–,"10.1 upbm affinity estimate (log intensity, higher = more binding, comparable within an allelic series)",–,–,"9.95 upbm affinity estimate (log intensity, higher = more binding, comparable within an allelic series)",–,"10 upbm affinity estimate (log intensity, higher = more binding, comparable within an allelic series)","10 upbm affinity estimate (log intensity, higher = more binding, comparable within an allelic series)","10.1 upbm affinity estimate (log intensity, higher = more binding, comparable within an allelic series)","9.99 upbm affinity estimate (log intensity, higher = more binding, comparable within an allelic series)",–,–
